According to article PMC4336329 (PLoS ONE, 2015):
The whole screen tested about 310,000 compounds, of which about 14,000 (4.5%) showed an effect of 50% or more. The effect is printed as a negative number. This is one part of a sample in which strong results are shown more often than they occur.

Molecular target: human ether-à-go-go-related gene (hERG) potassium channel (human, UniProt Q12809)
Test: primary screen, population patch clamp on CHO cells stably expressing hERG; higher = less effect of the substance
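Also: peak tail current of the secondary pulse compared with the same well before compound.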

Sequence of human ether-à-go-go-related gene (hERG) potassium channel (Q12809 whole entry, looked up): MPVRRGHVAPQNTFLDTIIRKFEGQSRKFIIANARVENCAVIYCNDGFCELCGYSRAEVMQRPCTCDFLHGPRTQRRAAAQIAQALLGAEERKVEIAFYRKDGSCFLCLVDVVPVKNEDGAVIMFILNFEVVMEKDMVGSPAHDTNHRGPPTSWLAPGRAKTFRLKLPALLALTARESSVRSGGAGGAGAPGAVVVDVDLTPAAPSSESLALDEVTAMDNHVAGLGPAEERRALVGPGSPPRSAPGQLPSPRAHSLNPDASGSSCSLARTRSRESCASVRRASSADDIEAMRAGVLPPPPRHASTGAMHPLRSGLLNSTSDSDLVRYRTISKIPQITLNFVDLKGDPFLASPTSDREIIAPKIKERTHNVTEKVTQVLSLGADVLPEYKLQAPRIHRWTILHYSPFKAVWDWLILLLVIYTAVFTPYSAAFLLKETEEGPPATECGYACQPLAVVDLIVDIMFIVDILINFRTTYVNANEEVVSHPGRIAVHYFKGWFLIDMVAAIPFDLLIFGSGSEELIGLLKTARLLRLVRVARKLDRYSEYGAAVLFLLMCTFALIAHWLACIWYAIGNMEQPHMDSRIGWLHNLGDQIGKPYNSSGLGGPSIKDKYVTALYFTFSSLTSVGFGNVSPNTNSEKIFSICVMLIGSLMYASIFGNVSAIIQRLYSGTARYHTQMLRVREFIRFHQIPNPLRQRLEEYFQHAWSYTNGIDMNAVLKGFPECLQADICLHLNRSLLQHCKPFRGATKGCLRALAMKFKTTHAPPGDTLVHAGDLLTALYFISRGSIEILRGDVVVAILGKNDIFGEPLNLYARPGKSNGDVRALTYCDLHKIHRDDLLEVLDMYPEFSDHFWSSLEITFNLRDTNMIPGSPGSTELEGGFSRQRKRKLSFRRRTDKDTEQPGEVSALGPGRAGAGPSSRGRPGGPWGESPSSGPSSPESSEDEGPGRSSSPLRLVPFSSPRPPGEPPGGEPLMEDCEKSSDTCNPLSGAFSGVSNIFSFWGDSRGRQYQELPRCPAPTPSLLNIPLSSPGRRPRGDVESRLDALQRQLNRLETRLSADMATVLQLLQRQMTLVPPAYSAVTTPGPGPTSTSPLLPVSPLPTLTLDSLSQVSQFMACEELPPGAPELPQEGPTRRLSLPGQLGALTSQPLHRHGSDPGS

| Structure (SMILES) | hERG current change (%, negative = inhibition) at 10uM [%] |
| --- | --- |
| Cc1ccc(NC(=O)C(Cc2ccccc2)n2cccc2)cc1 (stereo not shown) | 3.37 |
| CCN(CC)c1ccc(NC(=O)c2ccccc2F)cc1 | -9.39 |
| O=C(NCC(O)c1ccc([N+](=O)[O-])cc1)C(c1ccccc1)c1ccccc1 (stereo not shown) | -46.2 |
| CCCCNC(=O)Cn1cnc2sc(C)c(S(=O)(=O)N3CCN(c4ccccc4OC)CC3)c2c1=O | 11.4 |
| COc1ccc(C2/C=C\CN(C(=O)c3ccccc3)[C@H](Cc3ccccc3)C(=O)N2Cc2ccc(F)cc2)cc1 (stereo partly shown) | 17 |
| Cn1c(C(=O)NCCN2CCCCCC2)cc2c(=O)n(C)c3ccccc3c21 | -13.4 |
| COc1cc(NC(=O)c2cc(C(C)C)on2)c(OC)cc1Cl | 3.16 |
| COC(=O)C1(C)CC1(c1ccccc1)c1ccccc1 (stereo not shown) | -3.98 |
| Cc1cc(NC(=O)CSc2nc3ccccc3n2CC(C)C)no1 | 19.2 |
| OCCCNc1ncnc2oc(-c3ccccc3)c(-c3ccccc3)c12 | -13.2 |
| COc1ccc(C(=O)C[n+]2cc(-c3ccc(OC)cc3)n3c2CCCC3)cc1.[Br-] | -10.1 |
| CCOc1ccc(CCNC(=O)Nc2ccccc2C)cc1OCC | 5.4 |
| Cc1ccnn1C(C)C(=O)O (stereo not shown) | 26.3 |
| Cn1cc(CN2CCC(n3nccc3NC(=O)Cc3ccccc3)CC2)cn1 | -41.8 |
| CN(CC(=O)O/N=C(\N)c1cccc([N+](=O)[O-])c1)S(=O)(=O)c1ccccc1 | -24.4 |
| O=C(c1cccs1)N1CCC(N2CCN(c3ccccc3)CC2)CC1 | -51.2 |
| O=C(c1ccccc1F)N1CCN(c2ccc([N+](=O)[O-])c(NCC3CCCO3)c2)CC1 (stereo not shown) | -80.8 |
| Cc1oc(-c2cccc(F)c2)nc1CN1CCCN(C(=O)c2ccco2)CC1 | -74.7 |
| COc1ccc2oc(C)c(C(=O)NN)c2c1 | -1.4 |
| O=c1ccc(-c2ccc(S(=O)(=O)NCC3CCN(Cc4ccccc4F)CC3)s2)n[nH]1 | -32.6 |
| COc1ccc(OCc2nc3c4cc(OC)c(OC)cc4nc(=S)n3[nH]2)cc1 | 11.7 |
| CN1c2ccccc2C(O)=C(C(=S)Nc2ccccc2)S1(=O)=O | 22.7 |

| Structure (SMILES) | hERG current change (%, negative = inhibition) at 10uM [%] |
| --- | --- |
| CCc1cc(=O)oc2cc(C)cc(OCc3nn[nH]n3)c12 | -5.99 |
| O=C(CNCCc1ccc(F)cc1)Nc1cc(F)ccc1F.O=C(O)C(=O)O | -19.9 |
| CC(C)C(OC(=O)c1nsc(Cl)c1Cl)C(=O)NC1CCCCC1 (stereo not shown) | -17.7 |
| O=C(c1ccco1)N1CCN(Cc2c(Cl)cccc2Cl)CC1 | -8.42 |
| C/C(Cl)=C\Cn1c(O)c(N=NC(N)=S)c2cc(Br)ccc21 | 8.96 |
| CC(Oc1ccccc1F)C(=O)NC1CCS(=O)(=O)C1 (stereo not shown) | 11 |
| O=C(c1ccco1)N1CCN(C(=O)C2CC(=O)N(c3ccc(Cl)cc3)C2)CC1 (stereo not shown) | -75.4 |
| COc1ccc(CC(=O)N2CCc3cc(OC)c(OC)cc3C2)cc1 | -6.59 |
| Cc1cc(-c2ccccc2C(=O)O)on1 | 17.6 |
| COc1ccc(-c2nc3oc4cc(OC)ccc4c(=O)c3c(=O)n2Cc2ccco2)cc1 | -27.5 |
| C=CCc1cc(Cl)ccc1OCCOCCNC(C)CC.O=C(O)C(=O)O (stereo not shown) | -69.2 |
| COc1ccc(CCNC(=O)C2CCN(S(=O)(=O)c3ccc(NC(C)=O)cc3)CC2)cc1OC | 9.83 |
| O=C(N/N=C/c1ccccc1O)C1CCCC1 | 8.05 |
| CCOCCCNC(=O)c1cc2c(=O)n3ccccc3nc2s1 | -7.05 |
| C=CCn1c(O)c(N=Nc2ccccc2C)c2ccccc21 | 4.06 |
| O=C(NCCCN1CCOCC1)c1ccccc1NS(=O)(=O)c1ccc(F)cc1 | -41.5 |
| CCc1ccc([C@@H]2C[C@H]3CN(Cc4ccccc4OC)C(=O)[C@]34CCCN24)cc1 | -70.7 |
| Cn1c(=O)n(C)c2cc([N+](=O)[O-])c(N3CCN(C(=O)c4ccc(F)cc4)CC3)cc21 | -44 |
| Cc1cc(C)c(CN2CCC(n3nccc3NC(=O)CCOc3ccccc3)CC2)cc1C | -26.1 |
| COCCn1nnnc1CN1CCC(Cc2ccccc2)CC1.Cl | -3.18 |
| COCCn1c(N)c(N(Cc2ccccc2)C(=O)c2ccc(-c3ccc(Cl)cc3)o2)c(=O)[nH]c1=O | -45.5 |
